Inconclusive results are not listed. Active and inactive are the calls of the source. Calls follow the shape of the dose curve; as a rule, active = well fitted curve in the direction sought with a large enough effect in the repeat runs; inconclusive = weak or mixed curves; inactive = no such curve, though single readings can be large; an effect the other way counts as inactive or inconclusive. Non-standard residues stand in square brackets, D forms with d. Residues, ends and D or L forms follow the SMILES beside them. *: point of attachment. Sta = CC(C)C[C@H](N)[C@@H](O)CC(=O)O; Isovaleryl = CC(C)CC(=O)*
What was measured:
[1] = qHTS RealTime-Glo MT Cell Viability Assay in HepG2 cells - 24 hour (AID 1224867); conditions: RealTime-Glo luminescence; series mostly up to 76.8 µM; also: nearly all actives have a fitted effect of over 50% in size
Method in brief: (§1)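 Viability was tracked continuously by NanoLuc luminescence from prosubstrate reduced by living HepG2 cells, at successive time points over 40 h of compound exposure. Cells with reagent were preincubated 5 h at 37 °C before compound addition.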

[2] = qHTS RealTime-Glo MT Cell Viability Assay in HEK293 cells - 32 hour (AID 1224868); conditions: RealTime-Glo luminescence; series mostly up to 76.8 µM; also: top concentration of the series differs between compounds; nearly all actives have a fitted effect of over 50% in size
Method in brief: (§2)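 Viability tracked continuously by luminescence as live cells reduce a prosubstrate for NanoLuc; HEK293 cells preincubated 5 h, compound-treated at 37 C, and read at 0, 8, 16, 24, 32 and 40 h.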

[3] = qHTS RealTime-Glo MT Cell Viability Assay in HepG2 cells - 40 hour (AID 1224870); conditions: RealTime-Glo luminescence; series mostly up to 76.8 µM; also: nearly all actives have a fitted effect of over 50% in size
Method in brief: (§3)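 Real-time viability: cells seeded at 600 per well together with NanoLuc and cell-permeant prosubstrate, compounds added after 5 h incubation. Luminescence tracked at 0, 8, 16, 24, 32 and 40 h of exposure.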

[4] = A CellTox Green Cytotoxicity Assay to monitor cytotoxicity in HEK293 cells - 40 hour (AID 1224871); conditions: CellTox Green fluorescence; series mostly up to 76.8 µM; also: nearly all actives have a fitted effect of over 45% in size
Method in brief: (§4)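 HEK293 cells, 600/well, were preincubated 5 hours and then exposed to compounds at 37 C for up to 40 hours. A cell-impermeant cyanine dye staining dead-cell DNA was read by fluorescence at 0, 8, 16, 24, 32 and 40 h time points.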

[5] = qHTS RealTime-Glo MT Cell Viability Assay in HEK293 cells - 16 hour (AID 1224872); conditions: RealTime-Glo luminescence; series mostly up to 76.8 µM; also: top concentration of the series differs between compounds; nearly all actives have a fitted effect of over 50% in size
Method in brief: as §2

[6] = qHTS RealTime-Glo MT Cell Viability Assay in HepG2 cells - 8 hour (AID 1224873); conditions: RealTime-Glo luminescence; series mostly up to 76.8 µM; also: nearly all actives have a fitted effect of over 55% in size
Method in brief: as §3

[7] = qHTS RealTime-Glo MT Cell Viability Assay in HEK293 cells - 40 hour (AID 1224874); conditions: RealTime-Glo luminescence, hits give low values; also: nearly all actives have a fitted effect of over 50% in size
Method in brief: (§5)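 600 cells/well were plated with the nonlytic NanoLuc/prosubstrate reagent, pre-incubated 5 h, then given 23 nL of compound in DMSO. Incubation at 37 C for 40 h, with luminescence from viable-cell-reduced substrate read repeatedly from 0 h.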

[8] = A CellTox Green Cytotoxicity Assay to monitor cytotoxicity in HEK293 cells - 24 hour (AID 1224875); conditions: CellTox Green fluorescence; series mostly up to 76.8 µM; also: nearly all actives have a fitted effect of over 45% in size
Method in brief: as §4

[9] = A CellTox Green Cytotoxicity Assay to monitor cytotoxicity in HepG2 cells - 16 hour (AID 1224876); conditions: CellTox Green fluorescence; series mostly up to 76.8 µM; also: nearly all actives have a fitted effect of over 45% in size
Method in brief: (§6)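 HepG2 cells, 600/well, preincubated 5 h with CellTox Green dye, then exposed to Tox21 compounds in DMSO at 37 C for up to 40 h. Dead-cell DNA fluorescence read at the indicated time point.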

[10] = qHTS RealTime-Glo MT Cell Viability Assay in HepG2 cells - 32 hour (AID 1224877); conditions: RealTime-Glo luminescence; series mostly up to 76.8 µM; also: nearly all actives have a fitted effect of over 55% in size
Method in brief: as §1

[11] = A CellTox Green Cytotoxicity Assay to monitor cytotoxicity in HepG2 cells - 40 hour (AID 1224879); conditions: CellTox Green fluorescence; series mostly up to 76.8 µM; also: nearly all actives have a fitted effect of over 40% in size
Method in brief: as §6

[12] = qHTS RealTime-Glo MT Cell Viability Assay in HEK293 cells - 0 hour (AID 1224880); conditions: RealTime-Glo luminescence; series mostly up to 76.8 µM; also: top concentration of the series differs between compounds; nearly all actives have a fitted effect of over 45% in size
Method in brief: as §5

[13] = A CellTox Green Cytotoxicity Assay to monitor cytotoxicity in HEK293 cells - 32 hour (AID 1224881); conditions: CellTox Green fluorescence; series mostly up to 76.8 µM; also: nearly all actives have a fitted effect of over 40% in size
Method in brief: as §4

[14] = A CellTox Green Cytotoxicity Assay to monitor cytotoxicity in HepG2 cells - 0 hour (AID 1224882); conditions: CellTox Green fluorescence; series mostly up to 76.8 µM; also: nearly all actives have a fitted effect of over 35% in size
Method in brief: as §6

[15] = A CellTox Green Cytotoxicity Assay to monitor cytotoxicity in HepG2 cells - 32 hour (AID 1224883); conditions: CellTox Green fluorescence; series mostly up to 76.8 µM; also: nearly all actives have a fitted effect of over 50% in size; also: potency is read from the fitted curve at half-maximal effect
Method in brief: as §6

[16] = A CellTox Green Cytotoxicity Assay to monitor cytotoxicity in HEK293 cells - 8 hour (AID 1224884); conditions: CellTox Green fluorescence; series mostly up to 76.8 µM; also: nearly all actives have a fitted effect of over 35% in size
Method in brief: as §4

[17] = qHTS RealTime-Glo MT Cell Viability Assay in HepG2 cells - 16 hour (AID 1224885); conditions: RealTime-Glo luminescence; series mostly up to 76.8 µM; also: nearly all actives have a fitted effect of over 50% in size
Method in brief: as §1

[18] = qHTS RealTime-Glo MT Cell Viability Assay in HEK293 cells - 24 hour (AID 1224886); conditions: RealTime-Glo luminescence; series mostly up to 76.8 µM
Method in brief: as §2

[19] = A CellTox Green Cytotoxicity Assay to monitor cytotoxicity in HEK293 cells - 0 hour (AID 1224869); conditions: CellTox Green fluorescence; series mostly up to 76.8 µM; also: nearly all actives have a fitted effect of over 50% in size
Method in brief: as §4

[20] = A CellTox Green Cytotoxicity Assay to monitor cytotoxicity in HepG2 cells - 24 hour (AID 1224878); conditions: CellTox Green fluorescence; series mostly up to 76.8 µM; also: nearly all actives have a fitted effect of over 45% in size
Method in brief: as §6
% is scaled to controls: 0 for no effect and ±100 for the full control effect.

CCOC(=O)CC(C(C)=O)C(C)=O
inactive: outcome [1] | outcome [2] | outcome [3] | Potency [4] | outcome [5] | outcome [6] | max response [7] 0.909% | Potency [8] | Potency [9] | outcome [10] | Potency [11] | Potency [12] | Potency [13] | Potency [14] | Potency [15] | Potency [16] | outcome [17] | outcome [18]

CC(C)CC(=O)N[C@H](C(=O)N[C@H](C(=O)N[C@@H](CC(C)C)[C@@H](O)CC(=O)N[C@@H](C)C(=O)N[C@@H](CC(C)C)[C@@H](O)CC(=O)O)C(C)C)C(C)C (Isovaleryl-VV[Sta]A[Sta]-OH)
inactive: outcome [1] | outcome [19] | outcome [3] | Potency [4] | outcome [5] | outcome [6] | max response [7] 14.7% | Potency [8] | Potency [9] | outcome [10] | Potency [11] | Potency [12] | Potency [13] | Potency [14] | Potency [15] | Potency [16] | outcome [17] | outcome [18]

CC(=O)OC/C=C(/C)CCC=C(C)C
inactive: outcome [1] | outcome [19] | outcome [3] | Potency [4] | outcome [5] | outcome [6] | max response [7] -1.6% | Potency [8] | Potency [9] | outcome [10] | Potency [20] | Potency [11] | Potency [12] | Potency [13] | Potency [14] | Potency [15] | Potency [16] | outcome [17] | outcome [18]

CCCCCC(=O)CC
inactive: outcome [1] | outcome [2] | outcome [3] | Potency [4] | outcome [6] | max response [7] 19.7% | Potency [8] | Potency [9] | outcome [10] | Potency [20] | Potency [11] | Potency [12] | Potency [13] | Potency [14] | Potency [15] | Potency [16] | outcome [17] | outcome [18]

COC(=O)c1ccc(NC(C)=O)cc1OC
inactive: outcome [1] | outcome [2] | outcome [3] | Potency [4] | outcome [5] | outcome [6] | max response [7] 3.94% | Potency [8] | Potency [9] | outcome [10] | Potency [20] | Potency [11] | Potency [12] | Potency [14] | Potency [15] | Potency [16] | outcome [17] | outcome [18]

CC(C)(O)CCCC1=CCC(C=O)CC1 (configuration not stated)
inactive: outcome [1] | outcome [2] | outcome [3] | Potency [4] | outcome [5] | outcome [6] | max response [7] -16% | outcome [10] | Potency [20] | Potency [12] | Potency [13] | Potency [14] | Potency [15] | Potency [16] | outcome [17] | outcome [18]

CCCCCCCCCCCCCCCC(=O)OC
inactive: activity change, negative = cytotoxicity [1] -0.801% [at 15.8 µM] | activity change, negative = cytotoxic [2] -0.272% [at 15.8 µM] | activity change, negative = cytotoxic [3] 16.9% [at 15.8 µM] | cytotoxicity increase [4] -6.02% [at 15.8 µM] | viability change, negative = cytotoxic [6] -11% [at 15.8 µM] | max response [7] -0.62% | activity change [8] -1.12% [at 15.8 µM, hits give high values] | cytotoxicity increase [9] -17.1% [at 15.8 µM] | activity change, negative = cytotoxic [10] 6.89% [at 15.8 µM] | cytotoxicity [20] -19.7% [at 15.8 µM] | cytotoxicity increase [11] -22.4% [at 15.8 µM] | activity change, negative = cytotoxicity [12] -3.44% [at 15.8 µM] | cytotoxicity increase [13] -5.35% [at 15.8 µM] | cytotoxicity [14] -12.7% [at 15.8 µM] | cytotoxicity increase [15] -21.5% [at 15.8 µM] | cytotoxicity increase [16] -3.06% [at 15.8 µM] | activity change, negative = cytotoxic [17] -7.62% [at 15.8 µM] | activity change, negative = cytotoxicity [18] -2.1% [at 15.8 µM]

NNC(=O)CCCCC(=O)NN
inactive: outcome [1] | outcome [2] | outcome [3] | Potency [4] | outcome [5] | outcome [6] | max response [7] 3.47% | Potency [8] | outcome [10] | Potency [20] | Potency [12] | Potency [14] | Potency [15] | Potency [16] | outcome [17] | outcome [18]

N=C(N)S(=O)O
inactive: outcome [1] | outcome [2] | outcome [3] | Potency [4] | outcome [5] | outcome [6] | max response [7] 11.7% | Potency [8] | Potency [9] | outcome [10] | Potency [20] | Potency [11] | Potency [12] | Potency [13] | Potency [14] | Potency [15] | Potency [16] | outcome [17] | outcome [18]

CC(C)CC(O)Cc1ccccc1 (configuration not stated)
inactive: outcome [1] | outcome [2] | outcome [3] | Potency [4] | outcome [5] | outcome [6] | max response [7] 1.47% | Potency [9] | outcome [10] | Potency [12] | Potency [13] | Potency [14] | Potency [15] | Potency [16] | outcome [17] | outcome [18]

CC(C)(C)c1ccc(N)cc1
active: Potency [15] 61.7 µM
inactive: outcome [1] | outcome [3] | Potency [4] | outcome [5] | outcome [6] | max response [7] -2.84% | Potency [8] | outcome [10] | Potency [12] | Potency [13] | Potency [14] | Potency [16] | outcome [17] | outcome [18]

CC(O)C(CO)C(C)O (configuration not stated)
inactive: outcome [1] | outcome [19] | Potency [4] | outcome [5] | outcome [6] | max response [7] -0.0675% | Potency [8] | Potency [9] | outcome [10] | Potency [20] | Potency [12] | Potency [14] | Potency [15] | Potency [16] | outcome [17] | outcome [18]
